Inconclusive results are not listed. Active and inactive are the calls of the source. Unless noted, the call rests on the fitted dose curve; in most records, active means well fitted curve in the direction sought with a large enough effect in the repeat runs; inconclusive means weak or mixed curves; inactive means no such curve, though single readings can be large; an effect the other way counts as inactive or inconclusive.
How the values were obtained:
[1] = qHTS assay to identify small molecule agonists of the peroxisome proliferator-activated receptor delta (PPARd) signaling pathway - cell viability counter screen (AID 743211); further: nearly all actives have a fitted effect of over 55% in size
Procedure, shortened: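 Viability of GeneBLAzer PPARd UAS-bla HEK293H cells was assessed after 17 h compound incubation at 37C, using CellTiter-Glo reagent added after the reporter read and luminescence recorded 30 min later.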

[2] = biological target: Peroxisome proliferator-activated receptor delta (Homo sapiens) (UniProt Q03181); test: qHTS assay to identify small molecule agonists of the peroxisome proliferator-activated receptor delta (PPARd) signaling pathway (AID 743212; calls by dose curve)
Peroxisome proliferator-activated receptor delta (Homo sapiens), sequence (Q03181 whole entry, looked up): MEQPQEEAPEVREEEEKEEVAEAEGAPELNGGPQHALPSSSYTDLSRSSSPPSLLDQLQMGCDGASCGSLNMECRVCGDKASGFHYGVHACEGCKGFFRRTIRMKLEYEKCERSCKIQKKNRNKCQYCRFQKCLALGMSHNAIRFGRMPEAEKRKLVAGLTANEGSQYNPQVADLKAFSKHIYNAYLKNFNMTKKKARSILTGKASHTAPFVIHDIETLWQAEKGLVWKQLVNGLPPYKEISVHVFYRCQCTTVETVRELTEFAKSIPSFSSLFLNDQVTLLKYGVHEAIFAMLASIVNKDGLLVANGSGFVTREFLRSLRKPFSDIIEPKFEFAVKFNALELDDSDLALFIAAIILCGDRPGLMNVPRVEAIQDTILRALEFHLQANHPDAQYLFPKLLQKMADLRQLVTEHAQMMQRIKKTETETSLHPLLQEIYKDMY
Procedure, shortened: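 Quantitative high-throughput agonist screen in a HEK293H beta-lactamase reporter line under UAS control. Compounds in DMSO, at 37 C. Fluorescence read after 2 h with FRET substrate at room temperature.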

[3] = qHTS assay to identify small molecule antagonists of the peroxisome proliferator-activated receptor delta (PPARd) signaling pathway - cell viability counter screen (AID 743213); further: nearly all actives have a fitted effect of over 50% in size
Procedure, shortened: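 HEK293H cells with the PPARd UAS-bla reporter, co-treated 17 h at 37 C with compounds and L165041 (300 nM final), were lysed with CellTiter-Glo. Luminescence indicated viable cell content.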

[4] = biological target: Bile acid receptor (Homo sapiens) (UniProt Q96RI1); test: qHTS assay to identify small molecule antagonists of the farnesoid-X-receptor (FXR) signaling pathway (AID 743217; active means well fitted inhibition curve with a large enough effect in the signal ratio in the repeat runs, not every such curve was filed as active; the % refers to the signal ratio)
Bile acid receptor (Homo sapiens), sequence (Q96RI1 whole entry, looked up): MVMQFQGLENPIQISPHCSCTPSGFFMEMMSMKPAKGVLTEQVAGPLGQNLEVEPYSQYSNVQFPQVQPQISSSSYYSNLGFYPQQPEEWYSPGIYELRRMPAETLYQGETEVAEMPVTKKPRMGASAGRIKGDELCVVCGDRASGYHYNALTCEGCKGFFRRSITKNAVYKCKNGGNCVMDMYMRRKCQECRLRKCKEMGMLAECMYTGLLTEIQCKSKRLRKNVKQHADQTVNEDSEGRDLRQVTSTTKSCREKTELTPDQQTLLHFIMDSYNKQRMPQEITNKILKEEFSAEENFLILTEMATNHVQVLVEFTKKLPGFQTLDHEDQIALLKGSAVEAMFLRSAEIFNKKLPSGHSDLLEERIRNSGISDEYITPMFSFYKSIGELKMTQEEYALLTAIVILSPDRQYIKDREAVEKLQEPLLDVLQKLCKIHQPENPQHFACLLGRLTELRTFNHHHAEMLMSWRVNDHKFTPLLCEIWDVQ
Procedure, shortened: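 In this cell-based antagonist screen, inhibition of CDCA-driven (50 uM final) UAS-beta-lactamase expression in HEK 293T cells was measured by FRET fluorescence following 16 h compound exposure at 37 °C.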

[5] = biological target: Bile acid receptor (Homo sapiens) (UniProt Q96RI1); test: qHTS assay to identify small molecule agonists of the farnesoid-X-receptor (FXR) signaling pathway (AID 743220; active means well fitted activation curve with a large enough effect in the signal ratio in the repeat runs, not every such curve was filed as active; the % refers to the signal ratio)
Procedure, shortened: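 Beta-lactamase reporter under UAS control in GeneBLAzer FXR HEK 293T cells (5000/well) measured with LiveBLAzer FRET substrate after 2 h at room temperature. Compound exposure lasted 16 h at 37C.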

[6] = qHTS assay to identify small molecule antagonists of the farnesoid-X-receptor (FXR) signaling pathway - cell viability counter screen (AID 743221; active means well fitted cell-killing curve with a large enough effect in the repeat runs, not every such curve was filed as active; further: nearly all actives have a fitted effect of over 50% in size)
Procedure, shortened: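 Quantitative HTS of the Tox21 10K library run in parallel with the beta-lactamase reporter read. HEK 293T cells carrying a UAS-driven bla reporter got compound and 50 uM CDCA (final) for 16 h; ATP-based luminescence followed.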

[7] = qHTS assay to identify small molecule agonists of the vitamin D receptor (VDR) signaling pathway - cell viability counter screen (AID 743224); further: series mostly up to about 63 µM; nearly all actives have a fitted effect of over 50% in size
Procedure, shortened: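 Here cell health was gauged by luminescent ATP detection (CellTiter-Glo, 30 min RT) in VDR-bla cells that had been incubated with test compounds for 16 h at 37C and 5% CO2.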

[8] = qHTS assay to identify small molecule antagonists of the vitamin D receptor (VDR) signaling pathway - cell viability counter screen (AID 743225); further: nearly all actives have a fitted effect of over 50% in size
Procedure, shortened: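 Cells (VDR-UAS-bla HEK 293T) are plated, rested 4 h at 37C, dosed with compound and 3 nM final 1-alpha,25-dihydroxy vitamin D3, and incubated 16 h. Viability is taken from CellTiter-Glo luminescence in the reporter wells.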

[9] = qHTS assay to identify small molecule agonists of the endoplasmic reticulum stress response signaling pathway (AID 1159516; active means well fitted activation curve with a large enough effect in the signal ratio in the repeat runs, not every such curve was filed as active; the % refers to the signal ratio)
Procedure, shortened: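 Reporter HeLa cells (ESRE-beta-lactamase) underwent 5 hr compound incubation at 37 C and 5% CO2 in quantitative HTS format. Detection followed 2 hr of FRET substrate loading at room temperature.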

[10] = qHTS assay to identify small molecule agonists of the endoplasmic reticulum stress response signaling pathway - cell viability counter screen (AID 1159517; calls by dose curve)
Procedure, shortened: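 Counter-screen wells were identical to the reporter wells. Cells were plated at 1,500 per well and dosed for 5 hr, then read for luminescence 30 min after CellTiter-Glo addition.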

[11] = qHTS assay to identify small molecule antagonists of the retinoid-related orphan receptor gamma (ROR-gamma) signaling pathway - cell viability counter screen (AID 1159520); further: nearly all actives have a fitted effect of over 50% in size
Procedure, shortened: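 Tet-on ROR gamma CHO cells were given compounds for 2 hr, then doxycycline hyclate at 1 uM final, and incubated 16 hr at 37 C. Viability was measured as ATP content by CellTiter-Glo luminescence.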

[12] = biological target: Nuclear receptor ROR-gamma (Homo sapiens) (UniProt P51449); test: qHTS assay to identify small molecule antagonists of the retinoid-related orphan receptor gamma (ROR-gamma) signaling pathway (AID 1159521)
Procedure, shortened: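 RORγ antagonism is scored from reduced reporter luminescence in Tet-on CHO cells. Induction used 1 uM final doxycycline hyclate for 16 h at 37 C, following a 2 h compound exposure.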

[13] = qHTS assay to identify small molecule agonists of the AP-1 signaling pathway - cell viability counter screen (AID 1159525; calls by dose curve; further: nearly all actives have a fitted effect of over 55% in size)
Procedure, shortened: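 AP-1-bla ME-180 cells in Opti-MEM with 0.5% dialyzed FBS, compound exposure 5 h at 37 C in 15-point titration. Viability read in the same wells as ATP content by CellTiter-Glo luminescence, normalised to tetra-n-octylammonium bromide and DMSO controls.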

[14] = qHTS assay to identify small molecule agonists of the AP-1 signaling pathway (AID 1159526; calls by dose curve)
[15] = biological target: Peroxisome proliferator-activated receptor delta (Homo sapiens) (UniProt Q03181); test: qHTS assay to identify small molecule antagonists of the peroxisome proliferator-activated receptor delta (PPARd) signaling pathway (AID 743215; active means well fitted inhibition curve with a large enough effect in the signal ratio in the repeat runs, not every such curve was filed as active; the % refers to the signal ratio;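 further: cells stimulated with agonist L165041 at 300 nM final during compound exposure; series mostly up to about 62 µM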)
Procedure, shortened: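 With L165041 present at 300 nM final, compounds were incubated 17 h at 37 C on PPARd UAS-bla HEK293H cells. A FRET-based beta-lactamase substrate was then applied for 2 h at room temperature and fluorescence intensity recorded.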

[16] = qHTS assay to identify small molecule agonists of the farnesoid-X-receptor (FXR) signaling pathway - cell viability counter screen (AID 743218); further: nearly all actives have a fitted effect of over 45% in size
Procedure, shortened: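 After 16 h at 37 C with test compounds, FXR-bla HEK 293T cells were given LiveBLAzer B/G substrate for 2 h at RT and then CellTiter-Glo; luminescence was taken after 30 min.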

[17] = biological target: Vitamin D3 receptor (Homo sapiens) (UniProt P11473); test: qHTS assay to identify small molecule agonists of the vitamin D receptor (VDR) signaling pathway (AID 743222; calls by dose curve)
Vitamin D3 receptor (Homo sapiens), sequence (P11473 whole entry, looked up): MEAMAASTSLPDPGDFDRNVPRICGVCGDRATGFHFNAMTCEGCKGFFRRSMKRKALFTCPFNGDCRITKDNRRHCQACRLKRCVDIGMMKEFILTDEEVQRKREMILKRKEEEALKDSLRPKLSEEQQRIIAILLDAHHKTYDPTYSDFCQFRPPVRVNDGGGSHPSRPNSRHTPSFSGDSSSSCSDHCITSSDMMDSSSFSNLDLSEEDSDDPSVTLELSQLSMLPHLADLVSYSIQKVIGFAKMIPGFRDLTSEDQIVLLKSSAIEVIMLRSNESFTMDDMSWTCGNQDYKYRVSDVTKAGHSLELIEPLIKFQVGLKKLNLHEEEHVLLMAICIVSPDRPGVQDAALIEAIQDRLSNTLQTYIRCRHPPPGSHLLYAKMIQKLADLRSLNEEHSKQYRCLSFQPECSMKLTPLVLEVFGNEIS
Procedure, shortened: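 VDR-bla cells were seeded, left 4 h, treated with compounds in DMSO for 16 h, incubated 2 h at RT with B/G FRET substrate, and read for fluorescence.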

[18] = biological target: Vitamin D3 receptor (Homo sapiens) (UniProt P11473); test: qHTS assay to identify small molecule antagonists of the vitamin D receptor (VDR) signaling pathway (AID 743223; active means well fitted inhibition curve with a large enough effect in the signal ratio in the repeat runs, not every such curve was filed as active; the % refers to the signal ratio)
Procedure, shortened: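 Fluorescence from LiveBLAzer B/G FRET substrate, read after 2 h at room temperature, reflects beta-lactamase reporter activity in VDR-bla cells treated 16 h at 37C with compounds and agonist 1alpha,25-dihydroxyvitamin D3 (3 nM final).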

[19] = biological target: Retinoic acid receptor RXR-alpha (Homo sapiens) (UniProt P19793); test: qHTS assay to identify small molecule agonists of the RXR signaling pathway (AID 1159527; calls by dose curve; further: nearly all actives have a fitted effect of over 35% in size)
Retinoic acid receptor RXR-alpha (Homo sapiens), sequence (P19793 whole entry, looked up): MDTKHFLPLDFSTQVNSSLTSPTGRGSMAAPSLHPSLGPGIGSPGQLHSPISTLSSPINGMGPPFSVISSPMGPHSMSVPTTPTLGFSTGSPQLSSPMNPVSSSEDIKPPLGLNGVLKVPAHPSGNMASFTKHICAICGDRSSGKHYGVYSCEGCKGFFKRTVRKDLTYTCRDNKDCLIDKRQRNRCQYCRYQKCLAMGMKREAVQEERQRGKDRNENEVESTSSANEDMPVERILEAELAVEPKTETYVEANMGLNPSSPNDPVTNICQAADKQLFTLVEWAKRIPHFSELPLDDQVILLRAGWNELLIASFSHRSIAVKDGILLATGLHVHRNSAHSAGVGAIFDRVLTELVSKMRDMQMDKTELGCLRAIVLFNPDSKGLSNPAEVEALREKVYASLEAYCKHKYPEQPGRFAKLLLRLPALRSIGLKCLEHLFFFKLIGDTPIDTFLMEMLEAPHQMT
Procedure, shortened: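 qHTS of the Tox21 10K library in GeneBLAzer RXR-alpha HEK 293T cells carrying a beta-lactamase reporter […]; 16 hr treatment, 9-cis retinoic acid as agonist control, FRET read-out.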

Measured: Potency

O=C(O)C(O)C(O)C(=O)O (stereo not drawn)
inactive: [1] | [2] | [3] | [4] | [5] | [6] | [7] | [8] | [9] | [10] | [11] | [12] | [13] | [14]

c1ccc2sc(SNC3CCCCC3)nc2c1
inactive: [1] | [2] | [3] | [15] | [4] | [16] | [5] | [6] | [17] | [18] | [7] | [8] | [9] | [10] | [11] | [12] | [13]

CC(C)(C)c1ccc(CCOc2ncnc3ccccc23)cc1
inactive: [1] | [3] | [4] | [5] | [6] | [17] | [18] | [8] | [9] | [10] | [11] | [12] | [13] | [14] | [19]

O=C(Cc1ccccc1)c1ccccc1
inactive: [1] | [2] | [3] | [4] | [16] | [6] | [18] | [7] | [9] | [10] | [11] | [12] | [13] | [14]

CCCN(CCOc1c(Cl)cc(Cl)cc1Cl)C(=O)n1ccnc1
inactive: [1] | [2] | [3] | [15] | [4] | [16] | [6] | [7] | [8] | [10] | [11] | [13] | [14]

CCCCC1C(=O)NC(=O)N(C2CCCCC2)C1=O (stereo not drawn)
inactive: [3] | [4] | [16] | [5] | [6] | [17] | [18] | [7] | [9] | [10] | [11] | [13] | [14] | [19]

CNC(=O)Oc1cccc(N=CN(C)C)c1
inactive: [1] | [2] | [15] | [4] | [16] | [6] | [17] | [18] | [8] | [9] | [10] | [11] | [12] | [13] | [14] | [19]

Source: PubChem BioAssay (Tox21)
